Drawing on PubChem BioAssay (NCI), this text covers growth for 5 molecules.

Test systems include DU-145 prostate; K-562 leukemia; MALME-3M melanoma; MDA-MB-231 breast; RXF 393 renal; SF-268 CNS; SF-295 CNS; SF-539 CNS; UACC-257 melanoma; M14 melanoma; HCT-15 colon; HT29 colon; SNB-75 CNS; SNB-19 CNS; PC-3 prostate; SK-MEL-5 melanoma; UACC-62 melanoma; LOX IMVI melanoma; SK-MEL-28 melanoma; U251 CNS.
Common to all, as to test: NCI-60 one-dose screen, 48 h (100 = growth as untreated, 0 = no growth, -100 = all killed)
Holding throughout (settings): 10 µM unless noted

Several values for one entry are separate records, joined by “and”; a condition that tells them apart may be missing. Identical values can stand only once. The panel holds about 83,000 compounds, 20% with a hit somewhere; the sample as a whole holds those more often.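 Testing used 96-well plates and a 48-hour single-concentration exposure. Example: -40 means 40% of the starting cells died.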 Activity calls are given as the source filed them. The calls were made as follows: active = growth percent below 10; inactive = the rest.

For `NC(=O)NCCCC(N)C(=O)O` (stereo not drawn), the growth is 101% (inactive) in the test with DU-145 prostate; 97.9% (inactive) with K-562 leukemia; 93.1% (inactive) with MALME-3M melanoma; 104% (inactive) with MDA-MB-231 breast; 106% (inactive) in the test on RXF 393 renal; 104% (inactive) in the test with SF-268 CNS. The growth was 117% (inactive) in the test on SF-295 CNS; 103% (inactive) in the test on SF-539 CNS; 102% (inactive) in the test on UACC-257 melanoma; 100% (inactive) in the test with M14 melanoma; 109% (inactive) with HCT-15 colon; 101% (inactive) with HT29 colon. The growth with SNB-75 CNS is 104% (inactive); with SNB-19 CNS, 92.1% (inactive); in the test on PC-3 prostate it was 95.5% (inactive); in the test on SK-MEL-5 melanoma, 113% (inactive); in the test with UACC-62 melanoma, 102% (inactive); with LOX IMVI melanoma, 67.6% (inactive). The growth with SK-MEL-28 melanoma was 99% (inactive).

Turning to `O=c1[nH]cnc2c1ncn2C1OC(CO)C(O)C1O` (stereo not drawn), the growth with DU-145 prostate was 126% (inactive) and 133% (inactive) and 112% (inactive); in the test on K-562 leukemia it was 105% (inactive) and 108% (inactive) and 113% (inactive); with MALME-3M melanoma, 131% (inactive) and 124% (inactive) and 110% (inactive); with MDA-MB-231 breast, 110% (inactive) and 105% (inactive) and 108% (inactive); in the test on RXF 393 renal, 129% (inactive) and 118% (inactive); in the test on SF-268 CNS, 114% (inactive) and 112% (inactive) and 94.2% (inactive). The growth in the test on SF-295 CNS is 124% (inactive) and 111% (inactive) and 88.8% (inactive); in the test with SF-539 CNS, 113% (inactive) and 96.1% (inactive); in the test on UACC-257 melanoma it was 104% (inactive) and 119% (inactive); in the test with M14 melanoma, 100% (inactive) and 107% (inactive) and 98.2% (inactive); with HCT-15 colon, 135% (inactive) and 124% (inactive) and 110% (inactive); in the test on HT29 colon, 116% (inactive) and 109% (inactive). Besides, the growth was 115% (inactive) and 99.9% (inactive) and 98.8% (inactive) in the test on SNB-75 CNS; 99.5% (inactive) and 106% (inactive) and 93.5% (inactive) in the test with SNB-19 CNS; 108% (inactive) and 110% (inactive) and 102% (inactive) in the test with U251 CNS; 89.3% (inactive) and 81.6% (inactive) and 98.8% (inactive) in the test with PC-3 prostate; 106% (inactive) and 109% (inactive) and 107% (inactive) in the test on SK-MEL-5 melanoma; 96.1% (inactive) and 106% (inactive) and 98.6% (inactive) in the test with UACC-62 melanoma. Also, the growth in the test on LOX IMVI melanoma was 101% (inactive) and 103% (inactive) and 91.7% (inactive); in the test on SK-MEL-28 melanoma, 113% (inactive) and 116% (inactive) and 118% (inactive).

As to `O=C(O)/C=C\C(=O)Nc1cccc2ccccc12`, the growth with DU-145 prostate is 109% (inactive) and 123% (inactive); in the test with K-562 leukemia, 110% (inactive) and 94% (inactive); in the test on MALME-3M melanoma, 116% (inactive) and 119% (inactive); with MDA-MB-231 breast, 85.1% (inactive) and 107% (inactive); in the test on RXF 393 renal it was 113% (inactive) and 132% (inactive); in the test with SF-268 CNS, 78.6% (inactive) and 107% (inactive). Also, the growth was 117% (inactive) and 104% (inactive) in the test with SF-295 CNS; 89.2% (inactive) and 110% (inactive) in the test on SF-539 CNS; 95.1% (inactive) and 101% (inactive) with UACC-257 melanoma; 99.6% (inactive) and 96.8% (inactive) in the test on M14 melanoma; 102% (inactive) and 96.9% (inactive) in the test with HCT-15 colon; 98.1% (inactive) and 110% (inactive) in the test on HT29 colon. The growth is 70% (inactive) and 83% (inactive) in the test with SNB-75 CNS; 104% (inactive) and 100% (inactive) in the test on SNB-19 CNS; 94.2% (inactive) and 102% (inactive) in the test on U251 CNS; 103% (inactive) and 93.6% (inactive) in the test on PC-3 prostate; 95.3% (inactive) and 108% (inactive) in the test with SK-MEL-5 melanoma; 99.8% (inactive) and 79.8% (inactive) with UACC-62 melanoma. Also, the growth with LOX IMVI melanoma is 102% (inactive) and 104% (inactive); in the test on SK-MEL-28 melanoma, 101% (inactive) and 116% (inactive).

Regarding `CCCCCCCCCCCCCCCCC(C(=O)O)C(O)(CC(=O)O)C(=O)O` (stereo not drawn), the growth was 124% (inactive) and -1.43% (active) in the test with DU-145 prostate; 90.9% (inactive) and 1.15% (active) in the test on K-562 leukemia; 108% (inactive) and -8.6% (active) in the test with MALME-3M melanoma; 126% (inactive) and 14.1% (inactive) in the test on MDA-MB-231 breast; 98.4% (inactive) and 9.56% (active) in the test on RXF 393 renal; 116% (inactive) and 10% (inactive) with SF-268 CNS. The growth with SF-295 CNS is 15.4% (inactive); in the test with SF-539 CNS it was 109% (inactive) and -20.3% (active); in the test with UACC-257 melanoma, 115% (inactive) and 18.2% (inactive); in the test with M14 melanoma, 102% (inactive) and -34.8% (active); with HCT-15 colon it was 105% (inactive) and 66.4% (inactive); in the test on HT29 colon, 93.9% (inactive) and -31.8% (active). Also, the growth in the test with SNB-75 CNS is 98.8% (inactive) and -58.3% (active); in the test on SNB-19 CNS it was 110% (inactive) and 15% (inactive); in the test with PC-3 prostate, 110% (inactive) and 19.8% (inactive); in the test with SK-MEL-5 melanoma it was 107% (inactive); with UACC-62 melanoma, 108% (inactive) and -70.3% (active); in the test on LOX IMVI melanoma it was 106% (inactive) and 0.982% (active). The growth in the test on SK-MEL-28 melanoma was 108% (inactive).

In the case of `Cc1cc2ccccc2cn1`, the growth was 114% (inactive) and 122% (inactive) in the test on DU-145 prostate; 118% (inactive) and 102% (inactive) in the test with K-562 leukemia; 101% (inactive) and 100% (inactive) with MALME-3M melanoma; 97.9% (inactive) and 107% (inactive) in the test on MDA-MB-231 breast; 104% (inactive) in the test with RXF 393 renal; 101% (inactive) and 134% (inactive) in the test on SF-268 CNS. Also, the growth is 100% (inactive) and 90.3% (inactive) in the test on SF-295 CNS; 102% (inactive) and 98.7% (inactive) in the test with SF-539 CNS; 97.3% (inactive) in the test with UACC-257 melanoma; 107% (inactive) and 111% (inactive) in the test with M14 melanoma; 104% (inactive) and 105% (inactive) in the test with HCT-15 colon; 109% (inactive) and 102% (inactive) in the test on HT29 colon. In addition, the growth was 92.9% (inactive) and 83.1% (inactive) with SNB-75 CNS; 95.3% (inactive) and 97.7% (inactive) with SNB-19 CNS; 99.4% (inactive) and 103% (inactive) in the test with U251 CNS; 95.3% (inactive) and 96% (inactive) in the test on PC-3 prostate; 101% (inactive) and 109% (inactive) in the test with SK-MEL-5 melanoma; 92.5% (inactive) and 95.2% (inactive) in the test with UACC-62 melanoma. Also, the growth was 102% (inactive) and 99.7% (inactive) with LOX IMVI melanoma; 109% (inactive) and 200% (inactive) in the test with SK-MEL-28 melanoma.
